# According to PubChem BioAssay (EPA / NIEHS):
# “And” between values parts separate entries of the source, which are not always exact repeats. Identical values can stand only once. Inconclusive results are not listed. Some structures have more than one record in an assay (separate samples or runs), and their calls can disagree. The source made the active and inactive calls. The calls were made as follows: active = hit-call score of the fitted dose curve at least 0.9, where 1 is the maximum; inconclusive = response in the unintended direction; inactive = score below 0.9.
# Target: Nuclear receptor subfamily 1 group I member 2 (Homo sapiens) (UniProt O75469)
# Experiment: ATG_PXR_TRANS: Attagene TRANS-FACTORIAL HepG2 Assay for human Pregnane X Receptor (PXR) (AID 2283008)
# Description: ATG_TRANS is a cell-based, multiplexed-readout assay that uses HepG2, a human liver cell line, with measurements taken at 24 hours after chemical dosing in a 24-well plate.ATG_PXR_TRANS is one of 30 assay component(s) measured or calculated from the ATG_TRANS assay. It is designed to make measurements of mRNA induction, a form of inducible reporter, as detected with fluorescence intensity signals by Reverse transcription polymerase chain reaction (RT-PCR) and Capillary electrophoresis technology.Data from the assay component ATG_PXR_TRANS was analyzed into 1 assay endpoint. This assay endpoint, ATG_PXR_TRANS, was analyzed in the positive analysis fitting direction relative to DMSO as the negative control and baseline of activity. Using a type of inducible reporter, measures of mRNA for gain-of-signal activity can be used to understand the reporter gene at the transcription factor-level as they relate to the gene NR1I2. Furthermore, this assay endpoint can be referred to as a primary readout, because this assay has produced multiple assay endpoints where this one serves a reporter gene function. To generalize the intended target to other relatable targets, this assay endpoint is annotated to the nuclear receptor intended target family, where the subfamily is non-steroidal.
# Human liver HepG2 cells are transiently transfected with multiple reporter transcription units (MRTUs) in 6-well plates using FuGene 6 reagent (Roche; 3 ml FuGene/1 mg DNA). The MRTU constructs are regulated by a cis-regulating element (promoter). […] A major difference between the CIS and TRANS system is that in CIS activities of endogenous TFs are measured, whereas the TRANS assay evaluates changes in activities of exogenous, chimeric NR-Gal4 proteins. […] At the end of 24 hour incubation, total RNA was isolated using TriZol reagent (Invitrogen). The isolated RNA is then reverse-transcribed using oligo(dT) primer and Mo-MLV reverse transcriptase (Invitrogen) with DNAse I (Ambion) treatment for 30 min. The one-tenth of the produced cDNA was amplified by PCR using Taq DNA polymerase (Invitrogen) and two reporter sequence-specific primers. The PCR products were fluorescently labeled by primer extension with 6-arboxyfluorescein (6-FAM) 5'-labeled reporter sequence-specific primer (2 min at 95 C, 20 s at 68 C and 10 min at 72 C) and these products were digested with 5U of HpaI (New England Biolabs) for 2h at 37 C. The fragments were purified using Qiaquick PCR columns (Qiagen), analyzed on an ABI 3130xL genetic analyzer (Applied Biosystems) with peak positions identified by using a set of X-rhodamine (ROX)-labeled MapMarker1000 molecular weight standards (BioVentures). The raw capillary electrophoresis data was processed using Attagraph software (Attagene).
# Nuclear receptor subfamily 1 group I member 2 (Homo sapiens), sequence (O75469 whole entry, looked up): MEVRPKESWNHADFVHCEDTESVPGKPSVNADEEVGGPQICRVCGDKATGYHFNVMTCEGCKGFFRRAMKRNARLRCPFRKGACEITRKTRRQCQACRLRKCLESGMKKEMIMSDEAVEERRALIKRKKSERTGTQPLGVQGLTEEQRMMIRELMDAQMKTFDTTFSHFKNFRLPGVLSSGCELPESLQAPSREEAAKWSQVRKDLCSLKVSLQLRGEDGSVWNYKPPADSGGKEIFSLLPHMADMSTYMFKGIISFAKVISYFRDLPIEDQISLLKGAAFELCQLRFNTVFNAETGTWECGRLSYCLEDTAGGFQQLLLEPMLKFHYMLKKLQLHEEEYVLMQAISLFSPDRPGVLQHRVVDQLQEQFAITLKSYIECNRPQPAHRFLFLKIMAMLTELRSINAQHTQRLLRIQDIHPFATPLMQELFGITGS
Compound,AC50,outcome
C[C@]12C[C@H](O)[C@H]3[C@@H](CCC4=CC(=O)CC[C@@]43C)[C@@H]1CC[C@@H]2C(=O)CO,27.7 µM (active) and 11.4 µM (active),inactive
COc1c(Cl)ccc(Cl)c1C(=O)O,–,inactive
N[C@@H](Cc1cc(I)c(Oc2ccc(O)c(I)c2)c(I)c1)C(=O)O,30.5 µM (active) and 26.8 µM (active) and 6.08 µM (active),inactive
O=C(c1ccc(O)cc1O)c1ccc(O)cc1O,–,inactive
CCOC(=O)NCCOc1ccc(Oc2ccccc2)cc1,–,inactive
CC(C)(c1ccc(O)cc1)c1ccc(O)cc1,–,inactive
CCOC(=O)c1ccc(O)cc1,–,inactive
CCCCC(CC)COC(=O)c1ccccc1C(=O)O (stereo unspecified),–,inactive
CC(=O)[C@H]1CC[C@H]2[C@@H]3CCC4=CC(=O)CC[C@]4(C)[C@H]3CC[C@]12C,2.54 µM (active) [middle of 4 runs],–
CCCCCCC(C)OC(=O)COc1nc(F)c(Cl)c(N)c1Cl (stereo unspecified),–,inactive
O=C(c1ccccc1)C1CCCCC1,29.1 µM (active) and 8.99 µM (active) and 19.7 µM (active),inactive
CC(C)(C)[C@@H](O)[C@@H](Cc1ccc(Cl)cc1)n1cncn1,–,inactive
CCN(Cc1c(F)cccc1Cl)c1c([N+](=O)[O-])cc(C(F)(F)F)cc1[N+](=O)[O-],3.41 µM (active),–
COC(=O)c1c(Cl)nn(C)c1S(=O)(=O)NC(=O)Nc1nc(OC)cc(OC)n1,–,inactive
N#CSCSc1nc2ccccc2s1,–,inactive
CCNc1nc(N)nc(Cl)n1,–,inactive
COCCO,–,inactive

Compound,AC50,outcome
CCOC(=O)C(C)Oc1ccc(Oc2nc3ccc(Cl)cc3o2)cc1 (stereo unspecified),–,inactive
CC(=O)S[C@@H]1CC2=CC(=O)CC[C@]2(C)[C@H]2CC[C@@]3(C)[C@@H](CC[C@@]34CCC(=O)O4)[C@H]12,–,inactive
COC(=O)c1ccccc1C(=O)O,–,inactive
S=C(S)NCCNC(=S)S.[Mn+2].[S-]C([S-])=NCCN=C([S-])[S-].[Zn+2],12 µM (active) and 18.7 µM (active),inactive
C#C[C@]1(O)CC[C@H]2[C@@H]3CCC4=CC(=O)CC[C@@H]4[C@H]3CC[C@@]21CC,9.53 µM (active),inactive
COc1nc(C)nc(NC(=O)NS(=O)(=O)c2ccccc2OCCCl)n1,40 µM (active),inactive
COC(=O)CSc1cc(N=c2sc(=O)n3n2CCCC3)c(F)cc1Cl,–,inactive
CCOC(=O)C(C)Oc1ccc(Oc2cnc3cc(Cl)ccc3n2)cc1 (stereo unspecified),–,inactive
O=C(O)C1(C(=O)Nc2ccc(Cl)cc2Cl)CC1,–,inactive
CC1(C)C(C=C(Cl)Cl)C1C(=O)OCc1cccc(Oc2ccccc2)c1 (stereo unspecified),20.2 µM (active),–
CCCOC(=O)c1ccc(C(=O)OCCC)nc1,–,inactive
CCN(CC)C(=O)c1cccc(C)c1,–,inactive
CCCCC(CC)CN1C(=O)C2C3C=CC(C3)C2C1=O (stereo unspecified),14.6 µM (active),–
CCCN(CCC)C(=O)SCC,–,inactive
CN(C)C(=O)Nc1ccc(Cl)c(Cl)c1,6.84 µM (active),inactive
CCC(C)OC(=O)N1CCCCC1CCO (stereo unspecified),9.99 µM (active),inactive
